Assay results taken from PubChem BioAssay (NCI).
Compounds without any hit were thinned out: in the full panel of roughly 83,000, 20% have a hit.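 Results are percent growth after 48 hours of single-concentration exposure. 100 means growth as in untreated cells, lower positive values show inhibition; negative values down to -100 show cell death.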 Calls of active or inactive are those of the source. How the source made its calls: active means growth percent below 10; inactive means the rest.

Assays:
Assay in all cases: NCI-60 one-dose screen, 48 h (100 = growth as untreated, 0 = no growth, -100 = all killed)
HCT-15 colon = settings: 10 µM
HT29 colon = settings: 10 µM
SNB-75 CNS = settings: 10 µM
SNB-19 CNS = settings: 10 µM
U251 CNS = settings: 10 µM
PC-3 prostate = settings: 10 µM
SK-MEL-5 melanoma = settings: 10 µM
UACC-62 melanoma = settings: 10 µM unless noted
LOX IMVI melanoma = settings: 10 µM
SK-MEL-28 melanoma = settings: 10 µM

Measured: growth

CC1CCCCN1C(=S)Nc1ccc(S(=O)(=O)N2CCCCC2)cc1 (stereo not given)
inactive: HCT-15 colon 99.2% | HT29 colon 94% | SNB-75 CNS 129% | SNB-19 CNS 109% | U251 CNS 95.7% | PC-3 prostate 83% | SK-MEL-5 melanoma 103% | UACC-62 melanoma 95.6% | LOX IMVI melanoma 105% | SK-MEL-28 melanoma 98.6%

COc1ccc(C(O)c2ccccc2)cc1 (stereo not given)
inactive: HCT-15 colon 100% | HT29 colon 105% | SNB-75 CNS 96.1% | SNB-19 CNS 105% | U251 CNS 94.1% | PC-3 prostate 94.7% | SK-MEL-5 melanoma 99.3% | UACC-62 melanoma 95.3% | LOX IMVI melanoma 86.2% | SK-MEL-28 melanoma 105%

CC1SC(N)=NC1=O (stereo not given)
inactive: HCT-15 colon 114% | HT29 colon 128% | SNB-75 CNS 103% | SNB-19 CNS 109% | U251 CNS 113% | PC-3 prostate 106% | SK-MEL-5 melanoma 113% | UACC-62 melanoma 100% | LOX IMVI melanoma 104% | SK-MEL-28 melanoma 112%

COc1cc(-c2ccc(NC(=O)NC3CC3)c(OC)c2)ccc1NC(=O)NC1CC1
inactive: HCT-15 colon 31.2% | HT29 colon 48.6% | SNB-75 CNS 89.4% | SNB-19 CNS 84.7% | U251 CNS 37.4% | PC-3 prostate 41.6% | SK-MEL-5 melanoma 47.6% | UACC-62 melanoma 70.7% | LOX IMVI melanoma 36.8% | SK-MEL-28 melanoma 86.7%

CN(C)c1ccc(S(=O)(=O)O)cc1
inactive: HCT-15 colon 102% | HT29 colon 102% | SNB-75 CNS 96.3% | SNB-19 CNS 109% | U251 CNS 108% | PC-3 prostate 88.9% | SK-MEL-5 melanoma 98.9% | UACC-62 melanoma 108% | LOX IMVI melanoma 102% | SK-MEL-28 melanoma 110%

O=P(O)(O)OCC(O)CO (stereo not given)
inactive: HCT-15 colon 104% | HT29 colon 101% | SNB-75 CNS 84% | SNB-19 CNS 104% | U251 CNS 94% | PC-3 prostate 96.7% | SK-MEL-5 melanoma 102% | UACC-62 melanoma 108% | LOX IMVI melanoma 97.9% | SK-MEL-28 melanoma 98.2%

Brc1cnc2ccccc2c1
inactive: HCT-15 colon 101% | HT29 colon 102% | SNB-75 CNS 106% | SNB-19 CNS 95.5% | U251 CNS 103% | PC-3 prostate 97% | SK-MEL-5 melanoma 106% | UACC-62 melanoma 93.4% | LOX IMVI melanoma 101% | SK-MEL-28 melanoma 113%

NNc1ccccc1C(=O)O
inactive: HCT-15 colon 99.1% | HT29 colon 105% | SNB-75 CNS 89.4% | SNB-19 CNS 113% | U251 CNS 107% | PC-3 prostate 99.1% | SK-MEL-5 melanoma 103% | UACC-62 melanoma 107% | LOX IMVI melanoma 101% | SK-MEL-28 melanoma 118%

NCCCN
inactive: HCT-15 colon 101% | HT29 colon 111% | SNB-75 CNS 79.8% | SNB-19 CNS 104% | U251 CNS 95.5% | PC-3 prostate 102% | SK-MEL-5 melanoma 102% | UACC-62 melanoma 109% | LOX IMVI melanoma 112% | SK-MEL-28 melanoma 104%

CC1=NN(c2ccccc2)C(=O)/C1=C\N1CC(=O)NC1=S
inactive: HCT-15 colon 107% | HT29 colon 103% | SNB-75 CNS 91.2% | SNB-19 CNS 101% | U251 CNS 98.3% | PC-3 prostate 93.6% | SK-MEL-5 melanoma 101% | UACC-62 melanoma 97.1% | LOX IMVI melanoma 98.4% | SK-MEL-28 melanoma 112%

C#Cc1cccc(NC(=O)c2ccc(Cl)cc2Cl)c1
inactive: HCT-15 colon 87.6% | HT29 colon 100% | SNB-75 CNS 106% | SNB-19 CNS 97.3% | U251 CNS 91.3% | PC-3 prostate 82.6% | SK-MEL-5 melanoma 91.1% | UACC-62 melanoma 87.9% | LOX IMVI melanoma 98.5% | SK-MEL-28 melanoma 102%

COC(=O)c1ccc(NC(=O)CCl)cc1
inactive: HCT-15 colon 61.7% | HT29 colon 76.3% | SNB-75 CNS 83% | SNB-19 CNS 92.7% | U251 CNS 26.2% | PC-3 prostate 78.2% | SK-MEL-5 melanoma 80.6% | UACC-62 melanoma 72.2% | SK-MEL-28 melanoma 101%
active: LOX IMVI melanoma -19.8%

CC(=O)OC(OC(C)=O)C1CCCO1 (stereo not given)
inactive: HCT-15 colon 104% | HT29 colon 106% | SNB-75 CNS 90.2% | SNB-19 CNS 109% | U251 CNS 105% | PC-3 prostate 95.5% | SK-MEL-5 melanoma 104% | UACC-62 melanoma 95.2% | LOX IMVI melanoma 89.7% | SK-MEL-28 melanoma 97%

CC1OC(Oc2c(-c3ccc(O)c(O)c3)oc3cc(O)cc(O)c3c2=O)C(O)C(O)C1O (stereo not given)
inactive: HCT-15 colon 113% | HT29 colon 107% | SNB-75 CNS 96.5% | SNB-19 CNS 105% | U251 CNS 104% | PC-3 prostate 95.5% | SK-MEL-5 melanoma 91.8% | UACC-62 melanoma 103% | LOX IMVI melanoma 97.1% | SK-MEL-28 melanoma 105%

NC(=O)NC(=O)c1ccc(Cl)cc1
inactive: HCT-15 colon 105% | HT29 colon 94.3% | SNB-75 CNS 93.6% | SNB-19 CNS 111% | U251 CNS 106% | PC-3 prostate 96.5% | SK-MEL-5 melanoma 107% | UACC-62 melanoma 96.1% | LOX IMVI melanoma 103% | SK-MEL-28 melanoma 119%

CC1CC(O)C2C3(C)CCCC2(COC3=O)C12CCC1(CCOC1=O)O2 (stereo not given)
inactive: HCT-15 colon 102% | HT29 colon 109% | SNB-75 CNS 96.4% | SNB-19 CNS 108% | U251 CNS 102% | PC-3 prostate 94% | SK-MEL-5 melanoma 111% | UACC-62 melanoma 114% | LOX IMVI melanoma 107% | SK-MEL-28 melanoma 111%

CC(C)C(C#N)(C(C)C)C(C)C
inactive: HCT-15 colon 104% | HT29 colon 105% | SNB-75 CNS 98.6% | SNB-19 CNS 108% | U251 CNS 102% | PC-3 prostate 92.7% | SK-MEL-5 melanoma 101% | UACC-62 melanoma 102% | LOX IMVI melanoma 112% | SK-MEL-28 melanoma 109%

S=c1sc2ccccc2n1CN1CCCCC1
inactive: HCT-15 colon 102% | HT29 colon 101% | SNB-75 CNS 77.6% | SNB-19 CNS 104% | U251 CNS 104% | PC-3 prostate 77.2% | SK-MEL-5 melanoma 104% | UACC-62 melanoma 104% | LOX IMVI melanoma 84.5% | SK-MEL-28 melanoma 106%

Nc1ccc(NC(=O)c2cccc(N)c2)cc1
inactive: HCT-15 colon 101% | HT29 colon 105% | SNB-75 CNS 91.3% | SNB-19 CNS 94.8% | U251 CNS 96.2% | PC-3 prostate 82.9% | SK-MEL-5 melanoma 103% | UACC-62 melanoma 96.5% | LOX IMVI melanoma 89.9% | SK-MEL-28 melanoma 104%

C/C(=N/NC(N)=O)c1ccco1
inactive: HCT-15 colon 102% | HT29 colon 99.5% | SNB-75 CNS 91.5% | SNB-19 CNS 101% | U251 CNS 96.8% | PC-3 prostate 76.3% | SK-MEL-5 melanoma 105% | UACC-62 melanoma 102% | LOX IMVI melanoma 95.4% | SK-MEL-28 melanoma 117%

CC1NC(=O)NC1CCCCCC(=O)O (stereo not given)
inactive: HCT-15 colon 98.4% | HT29 colon 102% | SNB-75 CNS 94% | SNB-19 CNS 99.8% | U251 CNS 94.5% | PC-3 prostate 86.4% | SK-MEL-5 melanoma 102% | UACC-62 melanoma 96.7% | LOX IMVI melanoma 93.3% | SK-MEL-28 melanoma 115%

CC(=O)OCC1CCCO1 (stereo not given)
inactive: HCT-15 colon 100% | HT29 colon 101% | SNB-75 CNS 96.1% | SNB-19 CNS 105% | U251 CNS 103% | PC-3 prostate 108% | SK-MEL-5 melanoma 101% | UACC-62 melanoma 99.8% | LOX IMVI melanoma 98% | SK-MEL-28 melanoma 108%

CC(=O)OC(C(=O)O)c1ccccc1 (stereo not given)
inactive: HCT-15 colon 111% | HT29 colon 104% | SNB-75 CNS 116% | SNB-19 CNS 115% | U251 CNS 109% | PC-3 prostate 91% | SK-MEL-5 melanoma 105% | UACC-62 melanoma 112% | LOX IMVI melanoma 105% | SK-MEL-28 melanoma 119%

COS(=O)(=O)c1ccc(Br)cc1
inactive: HCT-15 colon 104% | HT29 colon 107% | SNB-75 CNS 89.4% | SNB-19 CNS 98.3% | U251 CNS 89% | PC-3 prostate 93.2% | SK-MEL-5 melanoma 104% | UACC-62 melanoma 85.5% | LOX IMVI melanoma 97.2% | SK-MEL-28 melanoma 98.4%

Cc1cccc(CO)c1
inactive: HCT-15 colon 105% | HT29 colon 108% | SNB-75 CNS 95.1% | SNB-19 CNS 107% | U251 CNS 94.5% | PC-3 prostate 104% | SK-MEL-5 melanoma 99.7% | UACC-62 melanoma 104% | LOX IMVI melanoma 100% | SK-MEL-28 melanoma 109%

CC(=O)c1ccc2c(ccc3ccccc32)c1
inactive: HCT-15 colon 68.4% | HT29 colon 95.6% | SNB-75 CNS 105% | SNB-19 CNS 99.4% | U251 CNS 92.1% | PC-3 prostate 104% | SK-MEL-5 melanoma 96.8% | UACC-62 melanoma 96.5% | LOX IMVI melanoma 107% | SK-MEL-28 melanoma 108%

Cn1cnc2nc(Cl)nc(Cl)c21
inactive: HCT-15 colon 31.7% | SNB-75 CNS 47.9% | SNB-19 CNS 61.4% | U251 CNS 14.2% | PC-3 prostate 25.1% | SK-MEL-5 melanoma 16% | UACC-62 melanoma 54.9% | LOX IMVI melanoma 18.1% | SK-MEL-28 melanoma 65.1%
active: HT29 colon -29.9%

CN(C)c1nc2c([nH]1)c(=O)n(C)c(=O)n2C
inactive: HCT-15 colon 108% | HT29 colon 102% | SNB-75 CNS 102% | SNB-19 CNS 111% | U251 CNS 93.4% | PC-3 prostate 91.6% | SK-MEL-5 melanoma 101% | UACC-62 melanoma 105% | LOX IMVI melanoma 98.7% | SK-MEL-28 melanoma 110%
